# Results: PubChem BioAssay (NCI)
# The panel holds about 83,000 compounds, 20% with a hit somewhere; the sample as a whole holds those more often.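 Values shown are percent growth following 48 h exposure of cells in 96-well plates to a single concentration of compound; below 10 was considered active.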 Unmarked numbers belong to inactive results. The source made the active and inactive calls.
# System: HL-60(TB) leukemia
# Experiment: NCI-60 one-dose screen, 48 h (100 = growth as untreated, 0 = no growth, -100 = all killed)
# Details: 10 µM unless noted
row,SMILES,growth
1,N/C(=N\c1nc2ccccc2s1)NC(=O)Nc1ccc(Cl)cc1Cl,-66% (active)
2,COc1cc(CNC(=O)C[C@H](C)CCC=C(C)C)ccc1OCc1cn(-c2ccc(Br)cc2)nn1,88.4%
3,CN1CCN(Cc2ccc(NC(=O)c3cncc(C#Cc4cnc5ccc(N[C@H]6CCOC6)nn45)c3)cc2C(F)(F)F)CC1,-54.4% (active)
4,Cc1noc2c(Cc3ccc([N+](=O)[O-])cc3)nn(CC(=O)N/N=C/c3ccc(Cl)cc3)c(=O)c12,87.5%
5,COc1ccc(-c2ccc(/C=N/NC(=O)c3[nH]c4ccc(Br)cc4c3-c3ccccc3)o2)cc1,6.17% (active)
6,Cc1ccc(F)cc1N/C=c1\s/c(=C(\C#N)C(=O)Nc2ccccc2)n(-c2ccccc2)c1=O,111%
7,COc1c2c(cc3c1C(CCc1ccccc1)N(C)CC3)OCO2 (stereo not given),-28.3% (active)
8,CC(C)(C)c1ccc(NCc2cn(-c3ccc(C(=O)O)cc3)nc2-c2ccc(C#N)cc2)cc1,3.14% (active)
9,O=C(c1ccccc1)c1ccc2nc(-c3cccc(Cl)c3)[nH]c2c1,97.6%
10,CC[C@]12C=CCN3CC[C@@]4(c5ccc(OC)cc5N(C)[C@H]4[C@@](O)(C(=O)OC)[C@@H]1OC(=O)CCC[P+](c1ccc(OC)cc1)(c1ccc(OC)cc1)c1ccc(OC)cc1)[C@@H]32,-39.7% (active)
11,CCCCSc1nc(Nc2ccc(/C(C)=N/NC(N)=S)cc2)c(C#N)c(-c2ccc(OC)cc2)n1,92.2%
12,Cc1ccc(-c2nc(Nc3ccc(C)c(S(N)(=O)=O)c3)c3ccccc3n2)cc1,89.1%
13,O=c1[nH]c(=O)c2c(-c3cc4ccccc4oc3=O)ccnc2[nH]1,106%
14,OCCNc1oc(-c2ccccc2)nc1[P+](c1ccccc1)(c1ccccc1)c1ccccc1,-29.6% (active)
15,Cc1nc2c(cnn2-c2ccccc2)c(=O)n1-c1ccc(NC(=O)c2ccc(F)cc2)cc1,42.5%
16,CCCCOc1ccc(NC(=O)c2sc3nc(C)ccc3c2N)cc1,46.8%
17,COc1ccccc1[C@H]1C(C(=O)c2ccc(O)cc2)C2(N[C@@H]1c1ccccc1)C(=O)Nc1ccc(Br)cc12 (stereo not given in full),10.5%
18,COc1cc(/C=C/C(=O)c2ccccc2)ccc1Oc1nc(Nc2ccc(F)cc2)nc(N(C)C)n1,20.5%
19,COc1ccc([C@H]2C(C(=O)c3ccc(Cl)cc3)C3(N[C@@H]2c2ccccc2)C(=O)Nc2ccccc23)cc1 (stereo not given in full),29.2%
20,CN(C)CCOc1ccc(C(=O)C2[C@H](c3ccc(Cl)cc3)[C@@H](c3ccccc3)NC23C(=O)Nc2ccc(Br)cc23)cc1 (stereo not given in full),-60.6% (active)

row,SMILES,growth
1,O=C(NO)c1ccc(Cn2ccc3c(Nc4ccccc4)ncnc32)cc1,0.922% (active)
2,CO[C@H]1CSS[C@@H]1Cn1nc(-c2ccc(Oc3ccccc3)cc2)c2c(N)ncnc21,8.96% (active)
3,CCOC(=O)C1=C(N)N(c2ccccc2)C2=C(C(=O)CC(C)(C)C2)C1c1ccc(Cl)cc1Cl (stereo not given),1.24% (active)
4,Cc1ccccc1[C@H]1C(C(=O)c2ccc(Cl)cc2)C2(N[C@@H]1c1ccccc1)C(=O)Nc1ccc(Cl)cc12 (stereo not given in full),-32.2% (active)
5,Cc1ccc(C(=O)C(c2c[nH]c3ccccc23)c2c[nH]c3ccccc23)cc1,17.2%
6,COc1ccc(NC(=O)c2sc3nc(C(C)C)ccc3c2N)cc1,66.3%
7,CC1(C)CC[C@]2(C(=O)O)CC[C@]3(C)C(=CCC4[C@@]5(C)C[C@@H](O)[C@@H]6OC(c7cccc(Br)c7)OC[C@@]6(C)C5CC[C@]43C)C2C1 (stereo not given in full),7.87% (active)
8,Cc1cnc2ccc(Oc3ccccc3-c3ccccc3)nn12,107%
9,Cc1cccc(NCC(=O)N2CCN(c3ncnc4c3cnn4-c3ccccc3)CC2)c1,60.2%
10,Brc1ccc(N/N=C/c2c[nH]c3ccccc23)nc1,13.2%
11,COC(=O)/C=C/c1cccc2c1C(=O)NC(C)(c1cc3ccccc3oc1=O)N2 (stereo not given),40%
12,CCOC(=O)c1ccc(NC(=S)NC(=O)c2ccc(NC(=O)C(C)C)cc2OC)cc1,46.3%
13,N#Cc1c(-c2ccccc2Cl)cc(-c2ccc3ccccc3c2)[nH]c1=O,71.9%
14,CNS(=O)(=O)c1ccc(Nc2ccc(C(F)(F)F)cc2)c(-c2cn(C)cn2)c1,48%
15,O=C(N=Nc1c(O)[nH]c2ccc(Cl)cc12)c1ccc2nc(-c3ccc(Cl)cc3)[nH]c2c1,45.2%
16,COc1ccc2[nH]c(=O)c(CSc3nccc(-c4ccc(Cl)cc4)n3)cc2c1,29.3%
17,O=c1c2ccccc2nc(COc2ccccc2)n1/N=C/c1ccc(N2CCCC2)cc1,101%
18,Cc1ccc(C(=O)NNC(=O)CSc2nc3ccccc3c(=O)[nH]2)cc1,93.3%
19,CC(=O)c1cc(C(=O)c2ccccc2)n2c1ccc1ccccc12,94.7%
20,OC(c1ccccc1)(c1ccccc1)C1CCN(c2ccc3nnc(Cl)n3n2)CC1,-33.6% (active)
